# Laboratory results published in article PMC7862700, “An all-to-all approach to the identification of sequence-specific readers for epigenetic DNA modifications on cytosine”.
# Columns and labels:
# Experiment in all cases: DAPPL (digital affinity profiling via proximity ligation, sequencing); 10 mM Tris-HCl pH 7.5, 50 mM NaCl, 1 mM DTT, 4% glycerol, room temperature, 30 min; GST-TFs on glutathione beads, 16-mer random dsDNA library, 0.1% formaldehyde crosslink after washing; high values mean tight binding
# Conditions in all cases: protein: recombinant; tags: N-terminal GST; dsDNA, one strand shown
# FLI1 = biological target: T1, FLI1 (Homo sapiens, UniProt Q01543 1-452)
# T1 sequence: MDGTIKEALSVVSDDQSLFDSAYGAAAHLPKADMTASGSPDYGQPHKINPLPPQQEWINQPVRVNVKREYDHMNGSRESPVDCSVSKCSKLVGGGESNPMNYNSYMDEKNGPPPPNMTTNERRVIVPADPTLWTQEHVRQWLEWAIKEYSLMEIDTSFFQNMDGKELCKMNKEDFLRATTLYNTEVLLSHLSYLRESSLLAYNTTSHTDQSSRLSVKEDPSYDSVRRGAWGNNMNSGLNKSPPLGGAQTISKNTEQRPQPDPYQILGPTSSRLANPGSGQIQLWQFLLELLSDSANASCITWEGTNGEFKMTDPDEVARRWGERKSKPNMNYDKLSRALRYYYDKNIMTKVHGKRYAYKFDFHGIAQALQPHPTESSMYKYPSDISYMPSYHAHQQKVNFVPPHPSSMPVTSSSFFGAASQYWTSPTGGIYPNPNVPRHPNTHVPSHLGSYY
# In short: (§1)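 Each value of binding signal is a hexamer's read frequency for a factor divided by the same hexamer's frequency in the tag-only sample. Barcoded, bead-captured GST fusions of human transcription factors made in yeast were pooled with that sample and incubated with 200 nmole of a random double-stranded 16-mer DNA library in Tris/NaCl/DTT/glycerol buffer at room temperature for 30 min. Washing, 0.1% formaldehyde crosslinking, proximity ligation, PCR and Illumina NextSeq500 sequencing followed.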
# ELK1 = biological target: T2, ELK1 (Homo sapiens, UniProt P19419 1-428)
# T2 sequence: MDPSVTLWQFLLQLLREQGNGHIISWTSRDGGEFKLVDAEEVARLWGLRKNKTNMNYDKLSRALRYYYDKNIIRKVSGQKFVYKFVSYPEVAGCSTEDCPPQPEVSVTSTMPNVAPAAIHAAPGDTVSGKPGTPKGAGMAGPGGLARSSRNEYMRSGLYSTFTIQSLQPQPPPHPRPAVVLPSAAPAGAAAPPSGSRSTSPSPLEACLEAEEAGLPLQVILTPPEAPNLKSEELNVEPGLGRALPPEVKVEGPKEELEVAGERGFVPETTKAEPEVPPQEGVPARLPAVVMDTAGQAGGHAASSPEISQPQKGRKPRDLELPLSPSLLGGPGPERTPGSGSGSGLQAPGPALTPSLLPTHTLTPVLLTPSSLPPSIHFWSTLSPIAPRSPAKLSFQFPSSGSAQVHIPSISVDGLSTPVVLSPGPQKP
# In short: as §1
# GABPA = biological target: T3, GABPA (Homo sapiens, UniProt Q06546 1-454)
# T3 sequence: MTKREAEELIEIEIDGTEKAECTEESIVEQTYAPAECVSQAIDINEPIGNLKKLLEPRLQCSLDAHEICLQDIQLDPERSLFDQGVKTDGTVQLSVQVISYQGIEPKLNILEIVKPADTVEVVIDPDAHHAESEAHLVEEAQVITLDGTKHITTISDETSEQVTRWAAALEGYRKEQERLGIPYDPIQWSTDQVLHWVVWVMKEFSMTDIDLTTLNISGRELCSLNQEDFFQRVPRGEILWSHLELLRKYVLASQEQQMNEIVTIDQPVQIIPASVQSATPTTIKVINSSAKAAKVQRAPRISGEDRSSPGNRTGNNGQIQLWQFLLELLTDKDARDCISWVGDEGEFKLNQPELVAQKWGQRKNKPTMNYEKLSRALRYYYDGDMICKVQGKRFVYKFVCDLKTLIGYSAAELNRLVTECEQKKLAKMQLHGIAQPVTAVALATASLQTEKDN
# In short: as §1
# ERG = biological target: T4, ERG (Homo sapiens, UniProt P11308 1-479)
# T4 sequence: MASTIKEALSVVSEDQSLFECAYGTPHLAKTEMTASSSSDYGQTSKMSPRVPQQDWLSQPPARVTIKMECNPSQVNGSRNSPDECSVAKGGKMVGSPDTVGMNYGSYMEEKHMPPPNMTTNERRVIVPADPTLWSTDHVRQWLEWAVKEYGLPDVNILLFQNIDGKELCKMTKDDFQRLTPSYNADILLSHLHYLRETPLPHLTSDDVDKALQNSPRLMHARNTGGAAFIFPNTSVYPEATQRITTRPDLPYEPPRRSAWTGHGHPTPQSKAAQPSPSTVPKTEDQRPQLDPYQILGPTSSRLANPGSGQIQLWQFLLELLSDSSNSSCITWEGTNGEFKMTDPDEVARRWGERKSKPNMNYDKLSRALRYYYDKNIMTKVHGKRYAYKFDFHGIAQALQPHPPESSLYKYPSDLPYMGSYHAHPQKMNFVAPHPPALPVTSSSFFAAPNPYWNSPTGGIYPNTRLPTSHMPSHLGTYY
# In short: as §1
# ELF1 = ELF1 (Homo sapiens, UniProt P32519 1-619)
# In short: as §1
# EHF = biological target: T5, EHF (Homo sapiens, UniProt Q9NZC4 1-300)
# T5 sequence: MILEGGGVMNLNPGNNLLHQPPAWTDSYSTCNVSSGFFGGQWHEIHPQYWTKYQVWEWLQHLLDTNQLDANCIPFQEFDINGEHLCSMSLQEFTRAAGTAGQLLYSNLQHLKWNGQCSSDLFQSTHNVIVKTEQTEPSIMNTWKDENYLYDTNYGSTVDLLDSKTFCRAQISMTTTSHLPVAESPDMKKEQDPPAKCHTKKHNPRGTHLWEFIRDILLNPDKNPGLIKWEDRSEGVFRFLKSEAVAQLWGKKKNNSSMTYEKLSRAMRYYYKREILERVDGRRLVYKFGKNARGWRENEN
# In short: as §1
# SPI1 = SPI1 (Homo sapiens, UniProt P17947 1-270)
# In short: as §1
# SPIB = SPIB (Homo sapiens, UniProt Q01892 1-262)
# In short: as §1
# ELK3 = biological target: T6, ELK3 (Homo sapiens, UniProt P41970 1-407)
# T6 sequence: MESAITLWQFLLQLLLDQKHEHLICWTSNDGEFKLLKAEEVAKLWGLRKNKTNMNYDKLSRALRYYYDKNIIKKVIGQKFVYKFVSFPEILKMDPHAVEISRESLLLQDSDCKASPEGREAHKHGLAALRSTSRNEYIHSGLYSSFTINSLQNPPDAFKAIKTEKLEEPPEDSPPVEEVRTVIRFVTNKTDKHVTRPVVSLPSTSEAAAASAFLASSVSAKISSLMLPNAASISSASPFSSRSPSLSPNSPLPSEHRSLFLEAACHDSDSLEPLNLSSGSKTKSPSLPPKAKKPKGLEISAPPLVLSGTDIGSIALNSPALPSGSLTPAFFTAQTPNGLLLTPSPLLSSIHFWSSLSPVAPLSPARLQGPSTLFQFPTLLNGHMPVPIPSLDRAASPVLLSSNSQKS
# In short: as §1
# Chain of SPIB (Q01892 whole entry): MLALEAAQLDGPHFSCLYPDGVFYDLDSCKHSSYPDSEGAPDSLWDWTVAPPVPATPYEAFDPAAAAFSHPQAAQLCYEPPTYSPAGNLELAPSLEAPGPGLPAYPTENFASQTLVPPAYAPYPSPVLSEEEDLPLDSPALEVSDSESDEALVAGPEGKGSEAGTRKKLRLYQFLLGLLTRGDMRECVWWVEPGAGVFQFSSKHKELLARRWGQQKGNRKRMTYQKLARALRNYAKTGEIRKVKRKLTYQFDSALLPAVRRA
# Chain of ELF1 (P32519 whole entry): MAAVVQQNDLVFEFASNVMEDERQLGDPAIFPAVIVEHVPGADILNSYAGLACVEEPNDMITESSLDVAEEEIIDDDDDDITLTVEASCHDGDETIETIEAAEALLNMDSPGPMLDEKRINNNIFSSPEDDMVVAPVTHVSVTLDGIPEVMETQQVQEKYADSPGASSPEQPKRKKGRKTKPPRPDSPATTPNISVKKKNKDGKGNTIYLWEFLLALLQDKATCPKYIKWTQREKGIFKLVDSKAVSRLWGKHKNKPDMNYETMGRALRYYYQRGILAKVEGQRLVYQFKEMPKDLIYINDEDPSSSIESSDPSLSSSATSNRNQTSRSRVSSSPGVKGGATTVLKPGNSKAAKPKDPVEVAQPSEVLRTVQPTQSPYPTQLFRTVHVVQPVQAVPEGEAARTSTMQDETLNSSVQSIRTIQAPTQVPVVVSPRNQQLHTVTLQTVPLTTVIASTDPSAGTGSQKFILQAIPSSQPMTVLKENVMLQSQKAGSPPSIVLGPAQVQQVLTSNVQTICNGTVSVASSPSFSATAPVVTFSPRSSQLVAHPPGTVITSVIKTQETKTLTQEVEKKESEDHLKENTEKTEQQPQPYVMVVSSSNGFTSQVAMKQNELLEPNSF
sequence,measurement,setting,value
ACTACT,binding signal,FLI1,"1.28 fold enrichment (6-mer frequency, TF over GST control)"
same,binding signal,ELK1,"1.25 fold enrichment (6-mer frequency, TF over GST control)"
same,binding signal,GABPA,"1.28 fold enrichment (6-mer frequency, TF over GST control)"
same,binding signal,ERG,"1.28 fold enrichment (6-mer frequency, TF over GST control)"
same,binding signal,ELF1,"1.32 fold enrichment (6-mer frequency, TF over GST control)"
same,binding signal,EHF,"1.34 fold enrichment (6-mer frequency, TF over GST control)"
same,binding signal,SPI1,"1.29 fold enrichment (6-mer frequency, TF over GST control)"
same,binding signal,SPIB,"1.34 fold enrichment (6-mer frequency, TF over GST control)"
same,binding signal,ELK3,"1.31 fold enrichment (6-mer frequency, TF over GST control)"
